# Experimental data published in PubChem BioAssay.
# The source made the active and inactive calls.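 Rule for the calls, unless noted: active = inhibition of the reporter signal at or above 50%; inactive = inhibition below 50%.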
# Experiments:
# [1] = inhibitors of TNFa-induced NFkB p65 translocation, primary screen, imaging, HUVEC, MLSMR starter and 10KST1 sets (AID 438;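 active = inhibition above 20% together with a positive visual image hit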;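 note: compound added about 3h40 before a 20 min TNFalpha stimulation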;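 for inhibition: signal is the nuclear over cytoplasmic p65 intensity ratio per well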); conditions: HUVEC TNFa-induced p65 nuclear translocation; cell count: measured here: nuclei count (cytotoxicity indicator), at 2.08 µM; inhibition: at 2 µM, stronger effect = higher value, 0% TNFa-plus-vehicle, 100% no-TNFa wells
# [2] = inhibitors of mutant huntingtin aggregation, primary screen, imaging, exon1htt(103Q)mCFP cells, high-content imaging (AID 483;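 active = visual image review flags a hit and inhibition of aggregation exceeds 20%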;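 note: compound exposure lasted 3 days before fixation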;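 for nuclei count: percent of the per-plate median nuclei count of sample wells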); conditions: exon1htt(103Q)mCFP cell line, aggregate imaging, at 2 µM; inhibition of aggregation: stronger effect = higher value; nuclei count: measured here: cell count, toxicity
# [3] = inhibitors of E-selectin induction by TNFa, primary screen, imaging, HUVEC, immunofluorescence, MLSMR starter and 10KST1 sets (AID 487;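 active = visually confirmed hit in the image check and inhibition above 20%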;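 for inhibition: signal is fraction of cell area covered by stained E-selectin grains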;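 for nuclei count: 100% = median nuclei count of all wells on the same plate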); conditions: HUVEC TNFalpha-induced E-selectin immunofluorescence imaging, at 2 µM; inhibition: stronger effect = higher value; nuclei count: measured here: cell number, toxicity
# [4] = DUSP6 inhibitors restoring Erk phosphorylation by chemical complementation, primary imaging in DUSP6-transfected HeLa (AID 609;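 active = compounds giving at least 50% inhibition in the cell-based MKP-3 phosphatase rescue imaging test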;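 for inhibition: phospho-Erk level distribution per well compared with pooled transfected vehicle control wells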); conditions: HeLa MKP-3 transfected, phospho-Erk imaging KS statistic, at 10 µM, cells stimulated with TPA for 15 min
# [5] = target: Dual specificity protein phosphatase 6 (Homo sapiens) (UniProt Q16828); test: as above; conditions: HeLa MKP-3 transfected, phospho-Erk imaging KS statistic; at 10 µM; stronger effect = higher value; cells stimulated with TPA for 15 min
# Chain of Dual specificity protein phosphatase 6 (Homo sapiens) (Q16828 whole entry, looked up): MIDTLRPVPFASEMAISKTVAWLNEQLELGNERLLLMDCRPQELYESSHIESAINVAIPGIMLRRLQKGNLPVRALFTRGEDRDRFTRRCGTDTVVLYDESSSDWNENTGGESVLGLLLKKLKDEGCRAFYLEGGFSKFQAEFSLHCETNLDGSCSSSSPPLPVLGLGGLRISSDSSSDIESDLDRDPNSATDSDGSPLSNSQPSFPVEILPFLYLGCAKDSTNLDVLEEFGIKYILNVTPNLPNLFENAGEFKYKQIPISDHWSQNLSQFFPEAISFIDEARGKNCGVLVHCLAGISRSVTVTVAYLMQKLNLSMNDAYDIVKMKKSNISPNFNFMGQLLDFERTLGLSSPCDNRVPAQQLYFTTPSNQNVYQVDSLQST
# [6] = target: Voltage-gated potassium channel subunit beta-2 (Rattus norvegicus) (UniProt P62483); test: KvBeta enzyme negative modulators, primary screen, biochemical, NADPH fluorescence (AID 622;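 active = fluorescence slope higher than the sample average by over 3 SD, cut at about -0.22 in these data, passing the limit was not always enough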;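 note: slope of raw intensity against log time taken from 70 to 1610 s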); conditions: recombinant KvBeta, 4-cyanobenzaldehyde reduction, at 10 µM, stronger effect = higher value
# Chain of Voltage-gated potassium channel subunit beta-2 (Rattus norvegicus) (P62483 whole entry, looked up): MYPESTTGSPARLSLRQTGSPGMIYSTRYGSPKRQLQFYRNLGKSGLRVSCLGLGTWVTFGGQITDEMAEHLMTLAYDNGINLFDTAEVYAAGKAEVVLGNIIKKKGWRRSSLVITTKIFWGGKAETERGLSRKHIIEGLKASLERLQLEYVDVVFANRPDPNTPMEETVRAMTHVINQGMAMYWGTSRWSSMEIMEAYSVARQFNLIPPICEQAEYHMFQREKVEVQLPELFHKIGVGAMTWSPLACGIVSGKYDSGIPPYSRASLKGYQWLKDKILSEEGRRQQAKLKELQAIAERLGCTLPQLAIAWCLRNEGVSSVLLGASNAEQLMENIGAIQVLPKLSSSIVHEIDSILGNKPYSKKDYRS
# [7] = target: Voltage-gated potassium channel subunit beta-2 (Rattus norvegicus) (UniProt P62483); test: KvBeta positive modulators, primary screen, biochemical, NADPH fluorescence (AID 623;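 active = NADPH fluorescence slope more negative than the mean of all samples by about 3 SD, 99.7% confidence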;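 note: fluorescence intensity change per second fitted from 20 to 320 s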); conditions: Recombinant KvBeta, NADPH fluorescence decrease slope, 10 min; at 10 µM; stronger effect = lower value
# [8] = target: Muscarinic acetylcholine receptor M4 (Homo sapiens) (UniProt P08173); test: compounds altering M4/GIRK thallium flux, either direction, primary screen, M4 allosteric agonist project, cell-based, HEK293 M4/GIRK, BTC-AM (AID 625;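 active = fluorescence slope after compound addition differing from the mean of all tested samples at 99.7% confidence, mostly higher but some lower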;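 note: thallium influx through GIRK channels coupled to M4 in HEK293 cells with BTC-AM dye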); conditions: at 10 µM, actives lie on both sides
# Chain of Muscarinic acetylcholine receptor M4 (Homo sapiens) (P08173 whole entry, looked up): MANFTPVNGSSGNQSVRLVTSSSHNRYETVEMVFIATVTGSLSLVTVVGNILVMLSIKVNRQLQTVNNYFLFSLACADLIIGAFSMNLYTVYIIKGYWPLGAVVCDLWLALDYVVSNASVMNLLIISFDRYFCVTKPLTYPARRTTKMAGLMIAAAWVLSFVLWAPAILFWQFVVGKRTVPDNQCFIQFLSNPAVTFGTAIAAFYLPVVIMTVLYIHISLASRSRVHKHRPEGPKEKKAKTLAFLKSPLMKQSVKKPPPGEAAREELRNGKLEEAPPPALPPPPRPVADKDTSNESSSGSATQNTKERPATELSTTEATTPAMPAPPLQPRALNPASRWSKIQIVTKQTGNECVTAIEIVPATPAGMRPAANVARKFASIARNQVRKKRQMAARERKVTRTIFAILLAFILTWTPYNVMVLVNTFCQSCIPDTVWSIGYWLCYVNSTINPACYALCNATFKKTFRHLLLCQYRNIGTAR
# [9] = inhibitors of larval lipid processing in zebrafish, primary screen, whole organism, PED6 fluorescence, gall bladder and intestine (AID 686;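 active = a full or partial loss of lipid-probe fluorescence in the fish gall bladder, intestine or both, judged by eye; inactive = no fluorescence loss, or compound toxic to the fish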;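 note: larvae 5 to 7 days old with five fish per well; signal comes from phospholipase A2 cleavage of quenched PED6 carried via bile; overnight exposure to compound and PED6 before scoring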); conditions: Zebrafish larvae PED6 lipid processing, fluorescence scoring; screened at 20 µM (by protocol)
# [10] = inhibitors of Chlamydomonas gravitaxis, primary screen, whole organism, Chlamydomonas reinhardtii, WT vs cilia-less mutant, absorbance, 96-well (AID 463189;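 active = inhibition at or above 50% relative to wild type and mutant plate controls; inactive = inhibition below 50%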;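 note: 0% = wild type cc124 cells in DMSO and 100% = ciliumless bld1 mutant cells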); conditions: OD600 absorbance, 2 days, at 10 µM, stronger effect = higher value
# [11] = inhibitors of Sendai virus-induced IRF3 signaling, primary screen, TLR/RLR signaling modifier project, cell-based, Sendai virus stimulus, luciferase, 10K MLSCN set (AID 602276;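 active = inhibition at or above 50% at 10 µM; inactive = inhibition below 50%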;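 note: firefly luciferase from ISG56 promoter only with Renilla not read in this screen; 0% = Sendai virus plus DMSO and 100% = medium plus DMSO without virus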); conditions: HEK293 RL24 IRF3 luciferase reporter, at 10 µM, stronger effect = higher value
# [12] = inhibitors of poly I:C-induced TLR3 signaling, primary screen, cell-based, poly I:C stimulus, luciferase, 10K MLSCN set (AID 602277); conditions: HEK293-TLR3 RL24 IRF3 luciferase reporter, at 10 µM, stronger effect = higher value
# [13] = measured here: cell density z-score
# [14] = measured here: nuclear c-Myc green intensity z-score
# [15] = measured here: nuclear pErk red intensity z-score, stronger effect = higher value
Structure (SMILES),cell count [1],inhibition [1],inhibition of aggregation [2],nuclei count [2] [%],inhibition [3],nuclei count [3] [%],"z-score [4, 13]","z-score [4, 14]","z-score [4, 15]",inhibition [5],fluorescence slope [6],NADPH fluorescence slope [7],fluorescence slope [8],outcome [9],inhibition [10],inhibition [11],inhibition [12]
CCCCCn1c2nc3ccccc3nc2c2c(=O)n(CC(C)C)cnc21,641,-4.1% (inactive),14.3% (inactive),105,-73.9% (inactive),130,-0.357,2.75,1.53,15% (inactive),-0.429 (inactive),-4.4e-05 (inactive),0.00475 (inactive),inactive,16.4% (inactive),19.4% (inactive),19.9% (inactive)
O=C(NCc1cccnc1)c1ccc(=O)oc1,649,-2% (inactive),-18.7% (inactive),103,43% (inactive),110,-0.741,1.41,-1.58,4.37% (inactive),-0.496 (inactive),-4.3e-05 (inactive),0.00411 (inactive),inactive,18.7% (inactive),10.2% (inactive),11.5% (inactive)
CC(=Nc1cccc(O)c1)c1sc2ccccc2c1O,745,-2.4% (inactive),-13% (inactive),96.4,-0.7% (inactive),123,0.824,0.631,-1.52,13.2% (inactive),-0.303 (inactive),-6.7e-05 (inactive),0.0088 (inactive),inactive; toxic,-2.68% (inactive),-6% (inactive),76.3% (active)
COc1ccc2c(c1)[nH]c1c(=O)n(CC3CCCO3)cnc12 (configuration not stated),702,-0.4% (inactive),5.9% (inactive),73.4,-39.2% (inactive),133,1.51,-0.546,-1.36,-2.91% (inactive),-0.423 (inactive),-4.3e-05 (inactive),0.00561 (inactive),inactive,0.053% (inactive),-17.6% (inactive),-27.5% (inactive)
Nn1c(SCC(=O)Nc2ccc3c(c2)OCCO3)nnc1C(F)(F)F,598,0% (inactive),-32.9% (inactive),105,-26.1% (inactive),110,0.295,-0.513,-1.34,10.9% (inactive),-0.426 (inactive),-5.4e-05 (inactive),0.00501 (inactive),inactive,11.3% (inactive),12.4% (inactive),21.3% (inactive)
Cc1nn(-c2ccccc2)c2c1C(=O)NC(=O)C(C)(C)C2,526,2.2% (inactive),9.8% (inactive),105,-24.8% (inactive),120,0.866,1.24,0.796,-5.81% (inactive),-0.52 (inactive),4.3e-05 (inactive),0.00545 (inactive),inactive,-12.8% (inactive),14.6% (inactive),18.9% (inactive)
CCOC(=O)c1ccc(N=Cc2nc(-c3ccccc3)oc2OC(C)=O)cc1,794,-6.6% (inactive),-2.7% (inactive),98.2,-0.4% (inactive),120,0.0584,0.0892,-0.36,11.3% (inactive),-0.395 (inactive),-5.5e-05 (inactive),0.00761 (inactive),inactive; toxic,23.8% (inactive),4.63% (inactive),11.1% (inactive)
Nc1nnnn1/N=C/c1ccccn1,568,-2.8% (inactive),-8.1% (inactive),98.2,-155% (inactive),142,1.54,-1.1,-0.159,34.3% (inactive),-0.513 (inactive),-6e-05 (inactive),0.00549 (inactive),inactive,26.1% (inactive),-14.9% (inactive),-32% (inactive)
CCOc1ccccc1N1CCN(c2nc3ccccc3nc2C(C#N)C(=O)OC)CC1 (configuration not stated),535,0.2% (inactive),-3.8% (inactive),106,-43.1% (inactive),102,-0.286,0.234,1.2,-9.53% (inactive),-0.501 (inactive),-7e-05 (inactive),0.00534 (inactive),inactive,-13.8% (inactive),10.2% (inactive),16.1% (inactive)
CCOC(=O)c1[nH]c2ccc(Br)cc2c1NC(=O)CNC,737,5.1% (inactive),-0.9% (inactive),113,-29% (inactive),141,-0.195,0.821,0.769,11.9% (inactive),-0.518 (inactive),-6.6e-05 (inactive),0.00596 (inactive),inactive,-9.05% (inactive),18.6% (inactive),33.1% (inactive)
O=C(NCCN1CCCCC1)c1ccc(=O)oc1,586,-3% (inactive),-8.2% (inactive),90.9,-0.3% (inactive),130,0.13,0.819,-0.401,4.37% (inactive),-0.482 (inactive),-5.1e-05 (inactive),0.00918 (inactive),inactive,-5.06% (inactive),3.93% (inactive),3.77% (inactive)
Cc1nc2ccccc2cc1O,395,-0.5% (inactive),21.5% (inactive),80.3,-67% (inactive),103,-0.53,-0.624,1.27,1.42% (inactive),-0.392 (inactive),-3.6e-05 (inactive),0.00432 (inactive),inactive,53.3% (active),17.5% (inactive),27.8% (inactive)
O=C(OCCCN1CCCC1)C1(c2ccccc2)CCCC1,621,2.6% (inactive),-0.8% (inactive),80.3,39.9% (inactive),126,-0.268,-0.108,-0.136,1.04% (inactive),-0.456 (inactive),-5.5e-05 (inactive),0.00493 (inactive),inactive,91.8% (active),-13.4% (inactive),-17.4% (inactive)
Cc1nnc2n(-c3ccccc3)c(=O)c3c4c(sc3n12)CCCC4,661,-4.7% (inactive),8% (inactive),95.5,-54% (inactive),122,-1.12,-0.18,0.377,-3.95% (inactive),-0.468 (inactive),-0.000128 (inactive),0.00446 (inactive),inactive,24.9% (inactive),-14.4% (inactive),-35.5% (inactive)
Cc1ccc(-n2ncc3c(N4CCN(c5ccccc5)CC4)ncnc32)c(C)c1,600,-15.9% (inactive),-1.5% (inactive),113,-27.8% (inactive),154,-0.444,-0.19,1.79,-12.6% (inactive),-0.379 (inactive),-5e-05 (inactive),0.00708 (inactive),inactive,2.19% (inactive),20.5% (inactive),-19.9% (inactive)
COc1ccccc1N=Cc1nc(-c2ccccc2)oc1OC(C)=O,451,-8.2% (inactive),-25.8% (inactive),84.2,-86.5% (inactive),132,0.537,-1.18,0.127,13.2% (inactive),-0.347 (inactive),-5.8e-05 (inactive),0.00675 (inactive),inactive,23% (inactive),18.8% (inactive),40.5% (inactive)
Cc1ccc(C(=O)/C=C/Nc2cccc(O)c2)cc1,368,-4.7% (inactive),-12% (inactive),106,-0.2% (inactive),115,-0.411,-0.594,0.929,-8.59% (inactive),-0.467 (inactive),-0.000129 (inactive),0.00389 (inactive),inactive,37.3% (inactive),5.62% (inactive),-32.3% (inactive)
COc1ccc(CCn2c(=N)c(C(=O)NCc3ccco3)cc3c(=O)n4ccccc4nc32)cc1,496,-4.9% (inactive),-10% (inactive),94.4,-63.3% (inactive),108,0.843,0.0165,-1.15,24.3% (inactive),-0.516 (inactive),-1.6e-05 (inactive),0.00166 (active),inactive,-7.81% (inactive),5.21% (inactive),17.8% (inactive)
COc1ccc2c(c1)[nH]c1c(=O)n(CCN(C)C)cnc12,660,-3.5% (inactive),-8.1% (inactive),102,23.1% (inactive),135,-1.37,2.24,-0.536,9.61% (inactive),-0.449 (inactive),-3.5e-05 (inactive),0.00667 (inactive),inactive,2.29% (inactive),17% (inactive),24.4% (inactive)
COc1ccccc1C1C(C#N)=C(N)Oc2cc(C)n(Cc3ccccn3)c(=O)c21 (configuration not stated),679,-2.4% (inactive),12% (inactive),99.3,-46.2% (inactive),122,0.97,-0.155,-0.154,0.671% (inactive),-0.453 (inactive),-3.2e-05 (inactive),0.00473 (inactive),inactive,7.42% (inactive),-7.32% (inactive),4.86% (inactive)
O=C(NC1CCS(=O)(=O)C1)c1c(NC(=O)C2COc3ccccc3O2)sc2c1CCCC2 (configuration not stated),657,-7% (inactive),3% (inactive),97.6,-35.3% (inactive),143,0.65,-1.93,0.35,5.42% (inactive),-0.42 (inactive),-4.5e-05 (inactive),0.00528 (inactive),inactive,30.5% (inactive),17.1% (inactive),14.6% (inactive)
